# Screening results as filed in PubChem.
# Sampled rows, rich in hits. Any-hit rate of the full collection: about 2.3%.
# FBPA coupling cs = counter-screen for Giardia aldolase inhibitors: coupling enzyme system | coupling enzyme system counterscreen, AmpLite Red fluorescence | activity change, negative = inhibition, % at 58.2 µM, hits read low | hit rate 0.67% among 290,000; in the data active means activity change below about -30%; further: on the % scale 0 is the no-effect control and ±100 the full control effect
#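 First, compound is pin-transferred into glyceraldehyde-3-phosphate coupling-enzyme reagent at 57.5 uM final and held 10 min at RT. Next, substrate, coupling system and AmpLite Red are added. After 20 min RT, fluorescence (525/598 nm) is read.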
# HTT ATP protect = Huntington cell model cytoprotection by ATP luminescence. PC12 HTT-Q103 induced, cytoprotection, ATP luminescence, 40 h. Potency, µM (highest dose often 56.4 µM), for the others: cytoprotection (ATP increase), hits mostly activators. hit rate 0.14% among 230,000. AID 1471; further: potency means the concentration at half of the fitted maximal effect; % of control where 0% means no effect; nearly all actives have a fitted effect of over 45% in size
#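 Quantitative HTS on tebufenozide-induced (100 nM) PC12 cells expressing HTTQ103 exon 1–GFP; compounds tested as a concentration series; survival measured via cellular ATP.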
# HttQ103 aggreg = mutant huntingtin aggregation inhibition. PC12 HttQ103-GFP aggregates, Acumen cytometry, 40 h. Potency, µM (series often up to 46.1 µM), without a hit: at the highest dose activity change, negative = inhibition, usual class: inhibitors. hit rate 1.1% among 220,000; further: potency means the concentration at half of the fitted maximal effect; on the % scale 0 is the no-effect control and ±100 the full control effect; nearly all actives have a fitted effect of over 60% in size
#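 Using laser scanning cytometry, GFP-positive aggregates were counted after lysis of PC12 cells induced with 100 nM tebufenozide to express HTT exon 1 Q103–GFP. Compounds were tested in titration.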
# KDM4E inh = blocks human JMJD2E demethylase activity | B2RXH2 | JMJD2E catalytic domain, FDH-coupled NADH fluorescence (FDH is formaldehyde dehydrogenase) | Potency, µM (highest dose often 57.1 µM), for inactives: at the top dose activity change, negative = inhibition, usual class: inhibitors | hit rate 1.6% among 230,000 | AID 2147; active means well fitted inhibition curve with a large enough effect, not every such curve was filed as active; inconclusive means small, poorly fitted or top-dose-only effect, or another doubt; inactive means no such curve, though single readings can be large or run the other way;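 further: potency means the concentration at half of the fitted maximal effect; 0% = wells with enzyme and -100% = buffer wells without enzyme; nearly all actives have a fitted effect of over 50% in size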
# VDR inhibitor = inhibitors of human vitamin D receptor | VDR-SRC2-3 peptide fluorescence polarization, 2 h | Potency, µM, for inactives: max response, negative = inhibition, most hits filed as inhibitors | hit rate 0.93% among 400,000 | AID 504847; further: potency means the concentration at half of the fitted maximal effect; on the % scale 0 is the no-effect control and ±100 the full control effect
# Target sequence (P11473 whole entry, looked up): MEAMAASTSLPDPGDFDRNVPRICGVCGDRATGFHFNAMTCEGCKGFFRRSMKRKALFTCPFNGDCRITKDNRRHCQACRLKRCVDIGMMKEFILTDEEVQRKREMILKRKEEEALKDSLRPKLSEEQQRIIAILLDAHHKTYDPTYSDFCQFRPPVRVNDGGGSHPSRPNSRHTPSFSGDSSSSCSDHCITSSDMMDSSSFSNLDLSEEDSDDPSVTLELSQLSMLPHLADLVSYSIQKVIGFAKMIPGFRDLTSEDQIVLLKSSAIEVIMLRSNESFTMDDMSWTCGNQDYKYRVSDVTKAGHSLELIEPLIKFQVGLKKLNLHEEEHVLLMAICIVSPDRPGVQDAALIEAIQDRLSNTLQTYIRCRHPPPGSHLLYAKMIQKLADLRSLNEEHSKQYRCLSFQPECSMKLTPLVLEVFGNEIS
#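 FP read-out; VDR + SRC2-3 coactivator peptide; 23 nl compound by pintool; 2 h RT incubation; reagents held at 4 deg C, protected from light.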
# RGS12 GoLoco inh = RGS12 GoLoco-Gai1 interaction inhibition. P63096. Gai1:RGS12 GoLoco peptide FP, rhodamine, 10 min. Potency, µM (series often up to 61.6 µM), for the others: top-dose activity, negative = inhibition, most hits filed as inhibitors. hit rate 0.44% among 230,000. AID 880; active means well fitted inhibition curve with a large enough effect, not every such curve was filed as active; inactive means no such curve, though single readings can be large or run the other way; further: potency means the concentration at half of the fitted maximal effect; on the % scale 0 is the no-effect control and ±100 the full control effect; nearly all actives have a fitted effect of over 30% in size
# Active calls of the source: *; ? = inconclusive; nt = no result given; [ ] = remark or other dose. Unless noted, the call rests on the fitted dose curve; in most records, active means well fitted curve in the direction sought with a large enough effect; inconclusive means small, poorly fitted or top-dose-only effect, or another doubt; inactive means no such curve, though single readings can be large; an effect the other way counts as inactive or inconclusive.
SMILES,FBPA coupling cs,HTT ATP protect,HttQ103 aggreg,KDM4E inh,VDR inhibitor,RGS12 GoLoco inh
CCOC(=O)C1=C(O)c2ccccc2C(=O)/C1=C\c1ccc(C)cc1,-51*,-6%[10 µM],15%,?,?,83%
COc1cc(-c2nnc(SCC(=O)Nc3ccc(F)c(Cl)c3)o2)cc(OC)c1OC,nt,nt,nt,nt,12%,nt
CC(C)(C)C(=O)N1CCN(c2ccc(Cl)cc2[N+](=O)[O-])CC1,15,5%[10 µM],11%,4%,-11%,0%
Cc1cc(C)nc(NCCCc2ccccc2)n1,0,-7%[10 µM],4%,-23%,-14%,1%
CCN(CC)c1ccc(N=Cc2c(C)[nH]c3ccccc23)cc1,-18,nt,11µM*,0.79µM*,?,31%
C=CC(C1=CC(=O)C=CC1=O)c1ccccc1 (centres undefined),-18,-59%,nt,?,35µM*,2%
O=C(c1ccncc1)N1N=C(c2ccc(Cl)cc2)CC1c1ccccc1O (centres undefined),3,nt,nt,nt,20%,nt
N#CC(C#N)=Cc1cnc(N2CCN(c3ccccc3)CC2)s1,-1,nt,nt,nt,-15%,nt
Cc1nc(-c2ccccc2)sc1CCNC(=O)C(=O)Nc1ccc(F)c(Cl)c1,nt,nt,nt,nt,3%,nt
COc1cc2c(C#N)c(N3CCc4ccccc4C3)nc(N)c2c(N)n1,-49*,-5%[10 µM],?,?,-29%,19%
Cc1ccc(C(=O)NCC(=O)NCC(=O)OCC(=O)c2ccc([N+](=O)[O-])cc2)cc1,2,-8%,12%,-1%,79µM*,-3%
Cc1ccc(-n2sc3ccccc3c2=O)cc1S(=O)(=O)N1CCCCC1,3,-4%[10 µM],?,11µM*,?,28µM*
CCOC(=O)CCc1c(C)c2ccc(O)cc2oc1=O,-39*,-9%[0.074 µM],-8%,?,-11%,-12%
Nc1c(N=Nc2ccc(-c3ccc(N=Nc4cc(S(=O)(=O)O)c5ccccc5c4N)cc3)cc2)cc(S(=O)(=O)O)c2ccccc12,-12,11%,-22%,nt,28µM*,238%
O/N=C/C1=C(Cl)c2ccccc2CC1,0,-40%[1.9 µM],18%[9.22 µM],-3%,-19%,10%
CC(C)c1nnc(NC(=O)C2CCN(C(=O)C(C)(C)C)CC2)s1,nt,nt,nt,nt,-8%,nt
CCOc1ccc(CN2C(=O)c3ccccc3Sc3ccc(C(=O)NCc4ccco4)cc32)cc1,nt,nt,nt,nt,-14%,nt
N=c1ccn(Cc2ccc(Cl)cc2Cl)cc1,1,-39%,7.1µM*,1%,1%,14%
Cc1ccc2[nH]c3nc(CCCn4ccnc4-c4ccccc4)nnc3c2c1,-4,1µM*,nt,nt,nt,nt
COc1ccc(C(=O)c2sc3nc4c(c(C(F)(F)F)c3c2N)CN(C(C)=O)CC4)cc1OC,nt,nt,nt,nt,-2%,nt
CCOc1ccc(S(=O)(=O)NCc2ccccc2Cl)cc1C(N)=O,-37*,-14%,?,-6%,-8%,-6%
COC(=O)C(NS(=O)(=O)c1ccc(C)cc1)c1ccccc1 (centres undefined),0,-47%,?,-4%,5%,3%
O=C(NCc1cccs1)C1CCCN1C(=O)Nc1ccc(F)cc1 (centres undefined),2,0%[10 µM],0%[9.22 µM],2%,3%,3%
Fc1cccc(Nc2cc(-n3cccn3)ncn2)c1,0,10%[10 µM],13µM*,?,-12%,3%
Cc1cccc2sc(NC(=O)CN(C)S(=O)(=O)c3cccs3)nc12,4,-15%,16µM*,-7%,-2%,-13%
CCOC(=O)c1ccc(NC(=S)Nc2ccc(Br)cc2N)cc1,nt,nt,nt,nt,1%,nt
CC(=O)OCC(NC(=O)C(COCc1ccccc1)NC(=O)OC(C)(C)C)C1OC(n2cc(F)c(=O)[nH]c2=O)C(OC(C)=O)C1OC(C)=O (centres undefined),1,nt,nt,nt,-15%,nt
CCc1nnc(N/N=C/c2ccc(-c3ccc([N+](=O)[O-])cc3)o2)n1N,-37*,-89%,-32%,-18%,-24%,28%
Cc1ccc(S(=O)(=O)NC(=O)c2ccc(-c3ccc(C)c4ccccc34)o2)cc1,0,nt,20%,?,79µM*,6%
COc1ccc(N(C(=O)CCl)C(C(=O)NCCc2ccccc2)c2cccs2)cc1 (centres undefined),5,-84%[10 µM],2.2µM*,2%,?,3%
